Assay results published in PubChem BioAssay (NCATS).
Results filed as inconclusive are left out. Entries that show only a call come without a potency. Active and inactive are the calls of the source. Unless noted, the call rests on the fitted dose curve; in most records, active means well fitted curve in the direction sought with a large enough effect; inconclusive means small, poorly fitted or top-dose-only effect, or another doubt; inactive means no such curve, though single readings can be large; an effect the other way counts as inactive or inconclusive.

Tests used:
[1] = target: Calcium and integrin-binding protein 1 (Homo sapiens) (UniProt Q99828); test: Primary qHTS for Identification of Calcium Integrin Binding Protein 1 (CIB1) Competitor (AID 1508620);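 further: GST tagged CIB1 binding a fluorescein labelled alphaIIb integrin peptide tracer; top concentration of the series differs between compounds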
Procedure, shortened: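 CIB1-GST (1 uM final) and compound incubated 15 min at room temperature before adding FITC-alphaIIb peptide tracer (100 nM final). Competition for binding read by fluorescence polarization (ex 480, em 540) after another 15 min at room temperature.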

[2] = target: Lysosomal acid glucosylceramidase (Homo sapiens) (UniProt P04062); test: Glucocerebrosidase-p2 (AID 348; in the data active means potency below about 10 µM; further: potency means the concentration at half of the fitted maximal effect); conditions: purified GBA, blue fluorogenic substrate, 40 min
Procedure, shortened: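 Compounds titrated from 0.6 nM upwards against 0.2 nM enzyme in pH 5.9 citric acid/KH2PO4, taurocholate, tween-20; blue fluorogenic substrate 80 uM, 40 min room temperature, stopped and read Ex 365/Em 440 for AC50.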

[3] = target: Glucocorticoid receptor (Homo sapiens) (UniProt P04150); test: GR-GFP Redistribution (AID 450;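 active means compounds whose dose series gives a full or clear partial fitted curve of increased nuclear translocation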; further: potency means the concentration at half of the fitted maximal effect); conditions: U2OS GR-GFP nuclear translocation, laser cytometry, 2 h
[4] = target: Glucocorticoid receptor (Homo sapiens) (UniProt P04150); test: GR-EFC Redistribution (AID 451; calls by dose curve; further: potency means the concentration at half of the fitted maximal effect); conditions: CHO-K1 GR-EFC translocation, beta-gal luminescence, 2 h
Procedure, shortened: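 Translocation of GR-ED fusion to nuclear EA restores b-gal, read by luminescence after 1 h room-temperature detection. Engineered CHO-K1 biosensor cells, 1,000/well, exposed 2 h at 37 C to titrations up to 46 uM final.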

[5] = target: Mitogen-activated protein kinase 10 (Mus musculus) (UniProt Q61831); test: JNK3 AlphaScreen Assay (AID 530; active means well fitted curve in either direction with a large enough effect, not every such curve was filed as active;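 further: kinase came from lysate of stimulated human HepG2 cells; signal reports phosphorylation of biotinylated GST-cJun 1-79 at Ser73 with 10 µM ATP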)
Procedure, shortened: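 Room-temperature AlphaScreen kinase assay; pre-activated HepG2 lysate as JNK3 source, biotin-GST-cJun(1-79) substrate, 10 uM ATP, compound 15 min preincubation.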

[6] = target: 3',5'-cyclic-AMP phosphodiesterase 4B (Homo sapiens) (UniProt Q07343); test: qHTS Assay for Inhibitors of PDE-IV (AID 607; active means well fitted activation curve with a large enough effect in the main read-out, with a control signal flat, not every such curve was filed as active)
Procedure, shortened: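 Live HEK293 cells with a modified cyclic nucleotide-gated (CNG) channel report intracellular cAMP via membrane-potential dye fluorescence (ex 535/em 590 nm). Endogenous PDE-IV was targeted. Compounds were tested at up to 22.9 uM final; RO 20-1724 100 uM served as control.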

[7] = Confirmation and Secondary Assay for Modulators of Hemoglobin Beta Chain Splicing at IVS2 654 locus (AID 910);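 further: HeLa cells stably carrying EGFP split by mutant beta-globin IVS2-654 intron; per-well total GFP intensity by laser scanning cytometry after 2-day treatment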
Procedure, shortened: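 Readout: per-well total peak green fluorescence (488 nm ex, 500–520 nm em) from objects 5–250 µm, reflecting correct splicing of an EGFP-654 reporter. Compounds were applied for 2 days at 37 °C to overnight-plated HeLa EGFP-654 cells; controls were DMSO and 500 nM IVS2-654 PNA.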

[8] = Confirmation and Secondary Assay for Modulators of Hemoglobin Beta Chain Splicing at IVS2 705 locus (AID 930);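 further: HeLa cells stably expressing the EGFP-705 splicing reporter; GFP fluorescence per well restored by corrected splicing of the IVS2-705 intron in EGFP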
Procedure, shortened: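 HeLa IVS2-705 EGFP reporter cells, 500/well, compound 2 d at 37C; correct splicing yields fluorescent EGFP. Control: 500 nM antisense PNA. Read-out: total peak GFP intensity.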

[9] = qHTS Assay for Lipid Storage Modulators (AID 1519; calls by dose curve); conditions: Drosophila S3 cells, BODIPY lipid droplet/cell ratio, laser cytometry, cells loaded with oleic acid; for activity change, negative = inhibition: at 57.5 µM (top of the series)
Procedure, shortened: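 Cells seeded at 5,000 per well were treated with compounds over a concentration series and loaded with oleic acid (400 uM, as added). Lipid droplet fluorescence (488 nm excitation, 500-530 nm channel) was read by laser-scanning cytometry and normalized to 20 uM Triacsin C.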

[10] = Primary qHTS for small molecule stabilizers of the endoplasmic reticulum resident proteome: Secreted ER Calcium Modulated Protein (SERCaMP) assay (AID 1508630)
Procedure, shortened: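 GLuc-SERCaMP-expressing SH-SY5Y cells, pretreated 16 h with compound, are challenged with thapsigargin to empty ER calcium stores; after 4 h, coelenterazine is added directly to the medium and luminescence is imaged.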

[11] = target: Cytochrome P450 1A2 (Homo sapiens) (UniProt P05177); test: p450-cyp1a2 (AID 410; calls by dose curve; further: potency means the concentration at half of the fitted maximal effect)
Procedure, shortened: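 Inhibition was calculated relative to 57 uM furafylline (full inhibition). The reaction used human CYP1A2 at 20nM with Luciferin-ME at its Km, 100uM, driven by an NADPH-regenerating system for 60 min at room temperature.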

[12] = target: Cytochrome P450 3A4 (Homo sapiens) (UniProt P08684); test: qHTS Assay for Activators of Cytochrome P450 3A4 (AID 885); further: nearly all actives have a fitted effect of over 65% in size
Procedure, shortened: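 Quantitative HTS format: compounds preincubated with 20nM human CYP3A4 and Luciferin-PPXE substrate at KM, reaction started by NADPH regeneration, stopped after 60 min, luciferase luminescence read 20 min later.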

[13] = target: Ubiquitin carboxyl-terminal hydrolase 1 (Homo sapiens) (UniProt O94782); test: Inhibitors of USP1/UAF1: Pilot qHTS (AID 504865);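 further: rhodamine fluorescence freed from ubiquitin-rhodamine substrate followed over time; top concentration of the series differs between compounds; nearly all actives have a fitted effect of over 35% in size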
Procedure, shortened: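 Kinetic fluorescence assay: 1nM USP1/UAF1, 15 min compound preincubation, then 150nM Ub-Rho; 480/540 nm.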

[14] = measured here: cell count channel max response
[15] = measured here: lipid channel max response

Sequence of Glucocorticoid receptor (Homo sapiens) (P04150 whole entry, looked up, the tested form may be a part): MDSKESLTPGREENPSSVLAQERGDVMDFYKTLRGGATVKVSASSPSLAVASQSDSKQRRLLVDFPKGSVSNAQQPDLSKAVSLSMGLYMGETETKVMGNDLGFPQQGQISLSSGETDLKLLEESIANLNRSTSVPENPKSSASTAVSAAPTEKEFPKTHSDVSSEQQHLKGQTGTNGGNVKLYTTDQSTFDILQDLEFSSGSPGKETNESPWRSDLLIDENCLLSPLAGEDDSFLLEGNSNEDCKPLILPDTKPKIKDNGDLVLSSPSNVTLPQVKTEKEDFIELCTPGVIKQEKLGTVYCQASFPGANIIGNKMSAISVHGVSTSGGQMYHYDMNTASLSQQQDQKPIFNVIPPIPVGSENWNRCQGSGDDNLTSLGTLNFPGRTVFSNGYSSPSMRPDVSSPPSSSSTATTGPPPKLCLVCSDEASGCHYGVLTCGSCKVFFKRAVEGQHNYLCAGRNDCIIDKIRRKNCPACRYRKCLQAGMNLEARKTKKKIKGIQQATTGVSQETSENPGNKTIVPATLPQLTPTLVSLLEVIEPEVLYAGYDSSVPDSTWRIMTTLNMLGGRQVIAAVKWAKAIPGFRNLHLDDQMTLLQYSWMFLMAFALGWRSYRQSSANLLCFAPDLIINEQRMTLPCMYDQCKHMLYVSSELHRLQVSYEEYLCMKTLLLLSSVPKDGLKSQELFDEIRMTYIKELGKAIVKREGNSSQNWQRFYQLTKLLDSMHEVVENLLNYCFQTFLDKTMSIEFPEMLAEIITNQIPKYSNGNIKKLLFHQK
Sequence of Calcium and integrin-binding protein 1 (Homo sapiens) (Q99828 whole entry, looked up): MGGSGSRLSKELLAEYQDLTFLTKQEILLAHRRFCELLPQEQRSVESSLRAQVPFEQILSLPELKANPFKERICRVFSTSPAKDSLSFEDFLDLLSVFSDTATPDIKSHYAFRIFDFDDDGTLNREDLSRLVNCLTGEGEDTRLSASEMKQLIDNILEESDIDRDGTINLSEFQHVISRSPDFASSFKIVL
Sequence of Cytochrome P450 1A2 (Homo sapiens) (P05177 whole entry, looked up): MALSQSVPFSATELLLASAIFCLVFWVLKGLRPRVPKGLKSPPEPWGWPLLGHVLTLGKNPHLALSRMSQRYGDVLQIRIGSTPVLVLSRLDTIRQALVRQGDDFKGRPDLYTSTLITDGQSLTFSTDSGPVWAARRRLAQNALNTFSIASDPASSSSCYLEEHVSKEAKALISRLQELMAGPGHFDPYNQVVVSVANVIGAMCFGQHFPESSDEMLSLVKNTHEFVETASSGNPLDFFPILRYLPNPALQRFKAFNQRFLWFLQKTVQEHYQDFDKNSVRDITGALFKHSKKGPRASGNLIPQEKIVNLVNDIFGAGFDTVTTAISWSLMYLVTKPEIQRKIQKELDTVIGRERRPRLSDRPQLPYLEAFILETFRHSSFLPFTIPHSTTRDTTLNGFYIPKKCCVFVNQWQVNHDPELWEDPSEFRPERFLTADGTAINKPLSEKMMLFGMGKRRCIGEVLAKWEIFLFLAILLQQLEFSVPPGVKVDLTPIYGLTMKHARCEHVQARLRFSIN
Sequence of Lysosomal acid glucosylceramidase (Homo sapiens) (P04062 whole entry, looked up): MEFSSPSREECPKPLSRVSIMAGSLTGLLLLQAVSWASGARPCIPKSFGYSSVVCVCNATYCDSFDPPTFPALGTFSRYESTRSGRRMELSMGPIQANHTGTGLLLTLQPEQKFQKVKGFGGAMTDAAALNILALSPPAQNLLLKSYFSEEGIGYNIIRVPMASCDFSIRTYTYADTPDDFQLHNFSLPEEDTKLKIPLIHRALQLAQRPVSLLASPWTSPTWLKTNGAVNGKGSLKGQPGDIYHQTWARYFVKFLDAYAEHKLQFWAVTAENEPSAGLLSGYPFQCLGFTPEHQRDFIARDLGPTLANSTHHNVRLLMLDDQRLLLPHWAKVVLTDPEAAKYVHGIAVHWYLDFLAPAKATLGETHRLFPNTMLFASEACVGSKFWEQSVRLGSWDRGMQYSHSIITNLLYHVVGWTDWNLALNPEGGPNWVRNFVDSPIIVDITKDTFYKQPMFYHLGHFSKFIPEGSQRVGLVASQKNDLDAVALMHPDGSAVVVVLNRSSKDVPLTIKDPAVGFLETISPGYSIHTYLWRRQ
Sequence of 3',5'-cyclic-AMP phosphodiesterase 4B (Homo sapiens) (Q07343 whole entry, looked up): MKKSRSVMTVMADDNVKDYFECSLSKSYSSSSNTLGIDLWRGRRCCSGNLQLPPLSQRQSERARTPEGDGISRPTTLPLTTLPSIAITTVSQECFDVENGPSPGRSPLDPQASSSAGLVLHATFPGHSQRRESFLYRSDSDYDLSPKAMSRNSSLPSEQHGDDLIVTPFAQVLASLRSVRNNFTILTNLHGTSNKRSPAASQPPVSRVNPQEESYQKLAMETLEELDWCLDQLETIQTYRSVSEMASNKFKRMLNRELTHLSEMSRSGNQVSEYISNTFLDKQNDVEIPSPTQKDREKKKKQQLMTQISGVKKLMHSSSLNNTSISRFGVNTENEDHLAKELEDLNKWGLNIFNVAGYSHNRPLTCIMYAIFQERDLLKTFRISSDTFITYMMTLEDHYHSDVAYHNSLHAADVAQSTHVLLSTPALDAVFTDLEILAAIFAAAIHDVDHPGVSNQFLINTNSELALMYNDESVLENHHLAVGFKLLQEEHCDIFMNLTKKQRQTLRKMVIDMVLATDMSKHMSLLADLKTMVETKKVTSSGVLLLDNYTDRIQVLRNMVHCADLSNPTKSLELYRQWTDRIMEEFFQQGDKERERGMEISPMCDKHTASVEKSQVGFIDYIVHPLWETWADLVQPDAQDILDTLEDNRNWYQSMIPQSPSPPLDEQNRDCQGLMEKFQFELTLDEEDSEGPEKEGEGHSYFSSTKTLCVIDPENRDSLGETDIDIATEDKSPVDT
Sequence of Cytochrome P450 3A4 (Homo sapiens) (P08684 whole entry, looked up): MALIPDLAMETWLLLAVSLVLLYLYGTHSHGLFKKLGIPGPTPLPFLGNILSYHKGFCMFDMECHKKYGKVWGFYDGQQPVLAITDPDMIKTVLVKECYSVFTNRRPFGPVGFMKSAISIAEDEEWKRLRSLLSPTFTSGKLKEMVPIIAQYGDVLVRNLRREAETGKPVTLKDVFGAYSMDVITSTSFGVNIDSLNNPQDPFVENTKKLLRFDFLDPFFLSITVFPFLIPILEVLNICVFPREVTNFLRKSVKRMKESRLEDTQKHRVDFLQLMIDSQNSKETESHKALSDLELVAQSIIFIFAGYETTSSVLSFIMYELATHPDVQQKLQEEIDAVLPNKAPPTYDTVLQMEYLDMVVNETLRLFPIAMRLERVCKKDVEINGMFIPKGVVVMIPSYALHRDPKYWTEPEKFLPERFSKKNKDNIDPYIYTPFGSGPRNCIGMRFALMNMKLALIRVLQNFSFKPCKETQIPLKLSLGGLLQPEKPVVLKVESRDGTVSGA
Sequence of Ubiquitin carboxyl-terminal hydrolase 1 (Homo sapiens) (O94782 whole entry, looked up): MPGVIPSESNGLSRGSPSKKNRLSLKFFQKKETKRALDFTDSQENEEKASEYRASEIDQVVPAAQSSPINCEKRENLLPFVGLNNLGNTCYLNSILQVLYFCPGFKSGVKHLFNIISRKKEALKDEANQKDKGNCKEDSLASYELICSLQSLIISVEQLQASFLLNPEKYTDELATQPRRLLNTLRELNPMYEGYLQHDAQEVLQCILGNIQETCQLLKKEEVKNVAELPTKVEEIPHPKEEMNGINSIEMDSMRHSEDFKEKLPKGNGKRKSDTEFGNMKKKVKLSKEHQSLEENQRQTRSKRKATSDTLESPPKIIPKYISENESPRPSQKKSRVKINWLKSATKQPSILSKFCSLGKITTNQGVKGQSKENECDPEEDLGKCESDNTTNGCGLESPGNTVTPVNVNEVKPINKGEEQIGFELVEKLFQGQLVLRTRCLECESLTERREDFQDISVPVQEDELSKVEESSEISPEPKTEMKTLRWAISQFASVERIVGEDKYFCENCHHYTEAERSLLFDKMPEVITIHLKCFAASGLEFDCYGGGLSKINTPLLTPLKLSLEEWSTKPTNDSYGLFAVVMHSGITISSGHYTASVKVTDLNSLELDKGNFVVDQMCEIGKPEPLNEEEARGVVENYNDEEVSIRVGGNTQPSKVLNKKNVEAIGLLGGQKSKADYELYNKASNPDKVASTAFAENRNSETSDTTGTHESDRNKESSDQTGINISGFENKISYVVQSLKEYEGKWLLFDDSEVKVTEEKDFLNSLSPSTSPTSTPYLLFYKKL

Question: With `C=C(C)c1cc2c(s1)c1cnn(Cc3ccccc3F)c(=O)c1n2C` as the compound, how does the Potency [1] read?
Answer: Its Potency is “inactive”.

Question: For `c1cncc(CNc2ncnc3ccc(-c4cccnc4)cc23)c1`, which Potency [2] is on record?
Answer: The Potency was > 11.4 µM (inactive).

Question: What about the Potency [3] of the same compound?
Answer: Its Potency is > 46 µM (inactive).

Question: What about the Potency [4] of the same compound?
Answer: Its Potency is > 46 µM (inactive).

Question: And the outcome [5]?
Answer: The outcome was “inactive”.

Question: And the Potency [6]?
Answer: The Potency was “inactive”.

Question: What about the outcome [7] of the same compound?
Answer: Its outcome is “inactive”.

Question: And the outcome [8]?
Answer: The outcome was “inactive”.

Question: What about the activity change, negative = inhibition [9] of the same compound?
Answer: Its activity change, negative = inhibition is 7.28% (inactive).

Question: What about the max response [9, 14] of the same compound?
Answer: The max response was -9.9%.

Question: What about the max response [9, 15] of the same compound?
Answer: Its max response is -4.35%.

Question: What about the Potency [1] of the same compound?
Answer: The Potency was “inactive”.

Question: What about the Potency [10] of the same compound?
Answer: Its Potency is “inactive”.

Question: With `COc1ccc(C(CC(=O)N2CC(C)CC(C)C2)c2c(O)cc(OC)cc2OC)cc1` (configuration not stated) as the compound, how does the Potency [1] read?
Answer: The Potency was “inactive”.

Question: With `Cc1ccc(CN(C)c2ncnc3ccc(-c4ccc5c(c4)OCO5)cc23)o1` as the compound, how does the Potency [1] read?
Answer: Its Potency is “inactive”.

Question: Which results are given for `Cc1cccc(CNc2ncnc3ccc(-c4cccnc4)cc23)c1`?
Answer: Potency [11]: 316 nM (active); Potency [4]: > 46 µM (inactive); outcome [5]: inactive; Potency [12]: inactive; outcome [7]: inactive; outcome [8]: inactive; activity change, negative = inhibition [9]: 2.99% (inactive); max response [9, 14]: -7.82%; max response [9, 15]: -4.88%; Potency [13]: inactive; Potency [1]: inactive; Potency [10]: inactive
